Source: PubChem BioAssay
EPAC2 antag: Validation qHTS for antagonist of cAMP-regulated guanine nucleotide exchange factor 4 (EPAC2); EPAC2 Rap1B BODIPY-GDP exchange, fluorescence; Potency, µM (highest dose often 112 µM), for the others: top-dose activity, negative = inhibition, hits mostly inhibitors; 1.7% of 16,000 active;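 note: 100% = activation by cAMP agonist control; nearly all actives have a fitted effect of over 40% in size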
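Normalized against a 6.5 mM cAMP agonist control, compounds were tested on 100 nM EPAC2 exchanging Rap1B-bound BODIPY-GDP (250 nM) for 50 uM GDP. Fluorescence drop (ex 480, em 540 nm) was tracked at room temperature over 30 min at 5-min intervals.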
EPAC1 agonist: Validation qHTS for agonist of cAMP-regulated guanine nucleotide exchange factor 3 (EPAC1); EPAC1 Rap1b BODIPY-GDP exchange, fluorescence; Potency, µM, for the others: max response, positive = active, usual class: activators; 1% of 16,000 active; note: nearly all actives have a fitted effect of over 70% in size
An asterisk follows results filed as active; ? = inconclusive; ! = a repeat was not active. A selection: hits, their analogues and other compounds. The true share with any hit is near 3.1%. Calls come from the whole dose curve; as a rule, active = well fitted curve in the direction sought with a large enough effect; inconclusive = small, poorly fitted or top-dose-only effect, or another doubt; inactive = no such curve, though single readings can be large; an effect the other way counts as inactive or inconclusive. Unless noted, % is set by controls: 0 for no effect and ±100 for the full control effect; potency is the fitted concentration of half-maximal effect.

SMILES	EPAC2 antag	EPAC1 agonist
COC(=O)C1CCN(Cc2ccc3c(c2)CN(C(=O)c2cc(-c4ccc(C)o4)[nH]n2)CCO3)CC1	?	-4.8%
COc1ccccc1CNc1nc(-c2cccnc2)nc2ccccc12	-22.4%	89.1µM*
CCOC(=O)N1CCN(Cc2ccc3c(c2)CN(C(=O)c2cc(-c4ccccc4)no2)CCO3)CC1	-18.0%	6.4%
NCCc1ccc(O)c(O)c1	-9.8%	?
COc1cc(-c2coc3cc(O[C@H]4OC(CO)C(O)C(O)C4O)c(OC)c(O)c3c2=O)cc(O)c1OC (stereo partly drawn)	-6.7%	19.5%
C/C1=C2N=C(/C=C3N=C(/C(C)=C4\[N-]C(C(CC(N)=O)C4(C)CCC(=O)NCC(C)OP(=O)([O-])OC4C(CO)OC(n5cnc6cc(C)c(C)cc65)C4O)C4(C)N=C1C(CCC(N)=O)C4(C)CC(N)=O)C(CCC(N)=O)C\3(C)C)C(CCC(N)=O)C/2(C)CC(N)=O.[CH3-].[Co+3] (stereo not drawn)	10µM*	2.1%
CC(C)C[C@H]1C(=O)N2CCC[C@H]2[C@]2(O)O[C@](NC(=O)[C@@H]3C=C4c5cccc6[nH]c(Br)c(c56)C[C@H]4N(C)C3)(C(C)C)C(=O)N12	-18.6%	112µM*!
Cc1[nH]cnc1C[C@H]1CCc2c(C)c3ccccc3n2C1=O	0.0%	-107.7%
COc1ccc(Oc2ncc3nc(C)c(=O)n(Cc4cccs4)c3n2)cc1	?	112µM*
COc1cccc(Nc2ncc3nc(-c4cccs4)c(=O)n(-c4ccccc4)c3n2)c1	354.6%	112µM*
O=C(OC[C@H]1O[C@](O)(COC(=O)c2cccnc2)[C@@H](OC(=O)c2cccnc2)[C@@H]1OC(=O)c1cccnc1)c1cccnc1	-1.1%	-15.6%
Nc1ncnc2c1ncn2[C@H]1O[C@H](CO)[C@@H](O)[C@@H]1O	12.4%	-13.7%
CN(C)c1ccc(C(=C2C=CC(=[N+](C)C)C=C2)c2ccccc2)cc1	-0.9%	-10.4%
CN(C)c1ccc(-c2nc(N(C)Cc3ccco3)c3ccccc3n2)cc1	-16.3%	?
C(=C\c1nccc2ccccc12)/c1ccc(N2CCOCC2)cc1	6.1%	100µM*
N#CCCn1c(=O)c(-c2ccc(Cl)cc2)nc2cnc(Nc3ccccc3)nc21	-3.0%	112µM*
CCCCCCCCCCCCCCCC[n+]1ccc(/C=C/c2c[nH]c3ccccc23)cc1	491.1%	?
O=c1c(-c2cc(F)cc(F)c2)nc2cnc(N3CCOCC3)nc2n1-c1ccccc1	-9.1%	112µM*
COc1cccc(-c2nc(NCc3ccc(OC)cc3OC)c3ccccc3n2)c1	-21.1%	?
Oc1ccc(Cl)cc1Cc1cc(Cl)ccc1O	89.1µM*!	?
CN(C)Cc1ccccc1-c1nc(N2CCOCC2)c2ccccc2n1	-4.0%	3.0%
Cc1cnc(SCc2ccccn2)nc1C1CCCN(C(=O)c2scc3c2CCCC3)C1 (stereo not drawn)	?	-13.7%
Cc1cnc(SCc2ccccn2)nc1C1CCCN(C(=O)c2noc3c2CCCC3)C1 (stereo not drawn)	?	-10.8%
CCCCC/C=C\C/C=C\C/C=C\C/C=C\CCCC(=O)O	?	-16.6%
CCC1(C2CCN(Cc3c(C)[nH]c4ccccc34)CC2)NC(=O)N(Cc2ccc3c(c2)OCO3)C1=O (stereo not drawn)	-31.3%	11.6%
